Pf Dd2 growth: Plasmodium falciparum Dd2 growth inhibition; 120,000 tested, 4.3% active; Potency, µM (highest dose often 28.9 µM), for inactives: top-dose activity, negative = inhibition, hits mostly inhibitors; P. falciparum Dd2 growth, SYBR Green, 72 h; active means well fitted inhibition curve with a large enough effect;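 further: plate controls were DMSO vehicle for no effect and reference drug for full effect; nearly all actives have a fitted effect of over 65% in size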
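Readout: SYBR Green fluorescence, 485 nm excitation, 535 nm emission, after ~16 h lysis at 37C. Before that, Dd2-infected red cells (2.5% hematocrit) grew 72 h with compound, 29 uM top final concentration.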
Numbers without * were called inactive; i = inactive; [ ] = remark or other dose. This excerpt belongs to a sample that is enriched for hits. Potency means the concentration at half of the fitted maximal effect.

SMILES	Pf Dd2 growth
O=C(Nc1ccc(O)c(-c2nc3ccccc3o2)c1)c1sc2ccccc2c1Cl	0%
Cc1nc(-c2ccc(F)cc2)n(Cc2ccc(F)cc2)c(=O)c1CCO	-12%
COc1cccc(-c2ccc(NC(=O)C3CCCN3Cc3cnn(C)c3)cc2)c1 (configuration not stated)	-23%
Cc1ccc(S(=O)(=O)N(CC(=O)N2CCc3ccccc3C2)c2ccc(C)c(C)c2)cc1	44%
Cc1ccccc1C(=O)N1CCc2nc(C3CC3)nc(-c3ccc(O)cc3)c2CC1	8.9µM*
O=C(Cc1cccs1)N1CCC(Oc2ncccc2C(=O)N2CCCCC2)C1 (configuration not stated)	i
Cc1ccc2oc(=O)c3cnn(CC(=O)N4CCN(c5ccccc5)CC4)c3c2c1	22%[5.79 µM]
CC(=O)N1CCOc2cc(S(=O)(=O)Nc3cc(C(F)(F)F)ccc3Cl)c(C)cc21	26%
O=C1NC2(CCCN(Cc3ccc(OC(F)(F)F)cc3)C2)COc2ccccc21 (configuration not stated)	i
O=C(CCN1CCCCC1=O)N[C@H](C1CCNCC1)C1CC(O)C1 (some centres not stated)	5%
COCCC1(NC(=O)c2ccccc2)CCN(C(=O)c2ocnc2C)CC1	1%
O=C(CCCc1ccccc1)NC1CCN(c2cc(-c3ccccc3)[nH]n2)CC1	-16%
Cc1cc(S(=O)(=O)N2CCCC(Cn3c(C)nc4cccnc43)C2)ccc1Cl (configuration not stated)	-28%
CCn1c(CO)nnc1C1CC(NC(=O)c2ccc3nc(C)oc3c2)C1 (configuration not stated)	-19%
CCc1nc2c(c(-c3ccc(Cl)cc3)n1)CCN(Cc1ccc(NC(C)=O)cc1)CC2	2.5µM*
CC(C)COc1cc(=O)n2c(c1C(=O)N1CCOCC1)CCCCC2	38%
COc1ccc(C2Cn3cnc(C(=O)N4CCC(C(=O)Nc5ccc(C)cc5)CC4)c3CO2)cc1 (configuration not stated)	-20%
CCNC(=O)c1ccc2c(c1)C1(CCN(CC3CC3)C1)CN2Cc1ccccc1 (configuration not stated)	i
CC(=O)c1ccc(NC(=O)CSc2nnc(NC(=O)NC3CCCCC3)s2)cc1	i
CCc1ccccc1Nc1nn2c(=O)c3ccc(C(=O)Nc4cc(C)cc(C)c4)cc3nc2s1	-2%
CC(=O)N1CCc2cc(S(=O)(=O)C(C)CC(=O)Nc3ccc(Br)c(C)c3)ccc21 (configuration not stated)	-10%
Cc1cc(NC(=O)CSc2nc3c([nH]c4ccccc43)c(=O)n2-c2ccccc2)no1	-26%
O=C(c1cnccn1)N1CCC(Oc2ccccc2-c2nc(-c3ccccc3)no2)C1 (configuration not stated)	-16%
CCN1c2ccccc2-c2nc(SCC(=O)Nc3cccc(C)c3C)ncc2S1(=O)=O	28%
COc1ccc(NC(=O)c2c(NCc3ccc(OC)c(OC)c3OC)sc3c2CCC3)c(OC)c1	10µM*
SMILES	Pf Dd2 growth
CCOc1ccc(-c2cc3nc(C4CCN(C(=O)OC(C)(C)C)CC4)c(C(=O)Nc4ccc(C)cc4C)cn3n2)cc1	8.9µM*
CN1CCOC[C@H]1c1ncc(-c2ccc(F)cc2F)[nH]1	i
Cc1ccc(N2CC(c3noc(-c4ccncc4)n3)CC2=O)cc1 (configuration not stated)	-9%
Cc1ccc2c(CC(=O)N3CCN(c4cccc(Cl)c4)CC3)coc2c1	-1%
O=C1NCc2ccccc2CC12CCCN(Cc1cc(F)ccc1O)C2 (configuration not stated)	8.9µM*
Cc1cc(C)cc(NC(=O)N2CCC(Oc3ncccc3C(=O)N(C)C)C2)c1 (configuration not stated)	-20%
CNC(=O)c1ccc2c(c1)OCCN(c1cccc(OC(F)(F)F)c1)C2	11µM*
CC1=C[C@@H](CNC(=O)C(C)(C)C)[C@H](C(C)C)C[C@H]1Cc1nnc(-c2ccncc2)o1	-10%[44.1 µM]
CCOc1ccc(C(=O)Nc2ccc3nc(SCC(=O)N4CCc5ccccc54)sc3c2)cc1	i
CCCNC(=O)N1CCc2cc(OC)c(OC)cc2C1CNC(=O)c1ccccc1C (configuration not stated)	8.9µM*
COc1ccc2cc1Nc1ccc(cc1)C[C@H](NCc1cccc(O)c1)C(=O)N(C)[C@@H](C(=O)Nc1ccccc1)C2	4.5µM*
CN1Cc2cccn2CC1CNC(=O)c1cnn(C)c1 (configuration not stated)	-10%
Cn1c(=O)c2c(-c3ccccc3Cl)n(-c3cc(Cl)ccc3O)cc2n(C)c1=O	7.9µM*
Cc1occc1C(=O)N1C[C@@H](COCC2CC2)[C@H](c2ccccn2)C1	23%
CCN1C(=O)c2ccccc2S(=O)c2ccc(C(=O)N3CCN(c4ccc(F)cc4)CC3)cc21 (configuration not stated)	8.9µM*
COc1ccc(NC(=O)C2Cc3ccccc3N2C(=O)c2ccccc2)cc1OC (configuration not stated)	i
COc1cccc(NC(=O)c2sc3nc(C)c(C(=O)Nc4ccc(C)cc4C)c(-c4sccc4C)c3c2N)c1	2.2µM*
CC(C)N1C(=O)C2(CCCC2)C1C(=O)NCCCN1CCCC1 (configuration not stated)	-6%
CCOC(=O)c1cccc(NC(=O)N2CC[C@@H](CC(=O)NCc3ccc(OC)cc3)[C@@H](CC)C2)c1	i
CCCS(=O)(=O)N1CCCN(Cc2ccncc2)C(c2ccccc2)CC(=O)NCC1 (configuration not stated)	14µM*
Cc1cccc(N(C)C(=O)C(Cc2ccccc2)NS(=O)(=O)c2cccc3nsnc23)c1 (configuration not stated)	7%
Cc1scc(C(=O)NC2CC(c3cc(=O)[nH]c(N)n3)C2)c1-c1ccccc1 (configuration not stated)	-4%
COc1cncc(N2CC3(COCC(=O)N(Cc4ccccc4)C3)C2)c1	i
O=C(NC1CCCc2c1[nH]c1ccccc21)c1ccccn1 (configuration not stated)	-20%
CC(=O)c1cccc(NC(=O)c2nc(-c3ccccc3)n(-c3ccccc3C)n2)c1	-30%
SMILES	Pf Dd2 growth
O=C(NCCc1ccc(Cl)cc1)c1cc(-c2ccc(Cl)cc2)n[nH]1	-22%
CCOC(=O)c1[nH]c(C)c(CCC(=O)N2CCN(c3cc(Cl)ccc3C)CC2)c1C	0.56µM*
COCCNC(=O)C(=O)Nc1ccc2nc3n(c(=O)c2c1)CCCCC3	-17%
O=C(CCn1cncn1)N1CCOC(CC(c2ccccc2)c2ccccc2)C1 (configuration not stated)	-9%
Cn1ncc(N2CCCC(CC(=O)NC3CCN(Cc4ccccc4)CC3)C2)cc1=O (configuration not stated)	-15%
Cc1cc(-c2ccc(C)c(S(=O)(=O)NCc3cccc(Br)c3)c2)on1	20%
Cc1cccc(N2CCN(C(=O)c3ccc4c(c3)c(C)c(C)n4C)CC2C)c1 (configuration not stated)	i
O=C(NCc1ccccc1F)C1CCCN(C(=O)N2CCOc3ccccc32)C1 (configuration not stated)	-1%
O=C(Nc1ccccc1F)N1CCC2(CC1)CC(OCC1CC1)CCO2 (configuration not stated)	3%
CN(C)CCNC(=O)c1cnc2c(c1)N(C(=O)Cc1cn(C)c3ccccc13)CCC2	-19%[44.1 µM]
COc1ccc(Cn2c(C(=O)O)c(CNCc3ccco3)c3ccc(C)cc32)cc1	i
COCCN1C(=O)CS(=O)(=O)C12CCN(C(=O)c1ccc3c(c1)OCO3)CC2	5%
CN1CCN(c2ccc3ncc(Nc4ccc5c(c4)OCCO5)n3n2)CC1	7.9µM*
Cc1nn(C)c2c1c(-c1ccccc1)cc(=O)n2CC(=O)NC(C)(C)C	-14%
O[C@@H]1CC(CNCc2ccc(F)cc2)(COc2ccc(C(F)(F)F)cn2)C[C@@H]1O (some centres not stated)	4µM*
Cc1ccc(-n2c(=O)c3c(C)c(C(=O)N(C)C)sc3n(CC(=O)C(C)(C)C)c2=O)cc1C	7%
Cc1cccc(CC(=O)N2CCC(c3nn(C)c4c3COCC4)CC2)c1	i[5.79 µM]
COCC1CCN(C(=O)c2coc(COc3cccc(F)c3)n2)C1 (configuration not stated)	-2%
COc1ccc(CC(=O)N2CCC3(CC2)CC(NC(C)=O)c2ccccc23)cc1 (configuration not stated)	1%
COc1ccccc1-c1cc(-c2ccccc2)nc2c(C)noc12	i
